From PubChem BioAssay
In the library only some 3.3% were active in any assay of this set; here they are far more common.
FGF22 binding: binders of recombinant human FGF22 by thermal shift. AID 651658. activity (Tm shift, normalised), % at 9.99 µM. 340,000 tested, 1.5% active. SYPRO orange fluorescence; percent of sucrose octasulfate shift, DMSO zero;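 active = mean Tm shift, scaled 0 neutral to 100 positive control, at about 1.3% or above, every replicate too, limit read from the data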
SIRT5 inh: sirtuin-5 (human) deacylase inhibition | Purified SirT5, succinyl-peptide AMC, trypsin-coupled fluorescence | Q9NXA8 | AID 652115 | inhibition, % at 15 µM | 330,000 tested, 1.1% active; in the data active = inhibition above about 15%
Target sequence (Q9NXA8 whole entry, looked up): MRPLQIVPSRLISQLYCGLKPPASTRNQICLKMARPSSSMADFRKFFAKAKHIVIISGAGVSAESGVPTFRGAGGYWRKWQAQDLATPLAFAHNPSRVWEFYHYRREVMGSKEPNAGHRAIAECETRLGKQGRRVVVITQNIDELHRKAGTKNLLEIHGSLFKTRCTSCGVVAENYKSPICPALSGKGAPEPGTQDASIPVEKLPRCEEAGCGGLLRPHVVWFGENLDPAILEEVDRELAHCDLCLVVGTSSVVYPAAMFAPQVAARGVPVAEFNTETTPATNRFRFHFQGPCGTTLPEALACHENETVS
CASP6 VEID inh: blocks human caspase-6 cleavage activity. purified caspase-6, Z-VEID-R110 cleavage fluorescence. P55212. 350,000 tested, 0.53% active. inhibition, % at 12.5 µM;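 active = mean inhibition across replicates at least about 35%, with every replicate also reaching that limit, limit read from the data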
Target sequence (P55212 24-179 limits assumed): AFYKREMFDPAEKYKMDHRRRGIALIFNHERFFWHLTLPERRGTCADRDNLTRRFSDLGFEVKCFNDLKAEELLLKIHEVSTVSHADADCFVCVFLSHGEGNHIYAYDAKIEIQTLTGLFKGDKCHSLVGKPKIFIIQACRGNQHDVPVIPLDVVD
Target sequence (P55212 194-293 limits assumed): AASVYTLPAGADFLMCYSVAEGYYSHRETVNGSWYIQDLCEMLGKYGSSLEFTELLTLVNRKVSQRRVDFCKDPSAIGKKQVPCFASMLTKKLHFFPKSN
GSIS activator: primary screen for activators of insulin secretion dependent on glucose, INS-1E cells, GLuc reporter luminescence | activation, % at 16.6 µM | 370,000 tested, 0.61% active | INS-1E GLuc reporter insulin secretion, 2-3 h;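 active = lowest replicate activation of at least 40%, so every replicate reaches that level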
ERAP1 inh: inhibitors of human ERAP1 aminopeptidase. Q9NZ08. recombinant ERAP1, Leu-AMC fluorescence, 60 min. inhibition, % at 10.7 µM. 340,000 tested, 0.15% active. AID 652197;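 active = mean replicate inhibition of at least 30%, or all replicates individually reaching that 30% level; inactive = mean below 30% and not every replicate reaching it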
Large screens that a line does not name were inactive; ! = not active in a repeat.

Cc1ccc(-c2nnn(CC(=O)N(Cc3ccccc3)C(C(=O)NC(C)(C)C)c3ccncc3)n2)o1 (centres undefined)	none
COC(=O)c1cc(C#N)c(OC)nc1C	FGF22 binding 43
CCOC(=O)C1=NOC(CNC(=O)c2ccccc2Cl)C1 (centres undefined)	none
COC(=O)C[C@@H]1CC[C@H](NC(=O)c2ccc3c(c2)OCO3)[C@@H](CO)O1	CASP6 VEID inh 43 (no result: ERAP1 inh)
C[C@H]1CN([C@@H](C)CO)C(=O)c2cc(-c3cccc(F)c3)cnc2O[C@@H]1CN(C)Cc1cccc(F)c1	none (no result: FGF22 binding, SIRT5 inh, CASP6 VEID inh, ERAP1 inh)
CCCCNc1nc2c(c(=O)[nH]c(=O)n2C)n1CCCc1ccccc1	FGF22 binding 43.3 (no result: SIRT5 inh, GSIS activator)
CC(=O)c1ccc(NC(=O)CSc2nc(C)cc(C)c2C(N)=O)cc1	FGF22 binding 43
CC(C)CC#Cc1ccc2c(c1)O[C@H](CN(C)Cc1ccc3c(c1)OCO3)[C@H](C)CN([C@H](C)CO)S2(=O)=O	SIRT5 inh 14 (no result: FGF22 binding)
CCOC(=O)C1CCN(c2nc(N)c3c(N)nc(SCC(=O)O)cc3c2C#N)CC1	CASP6 VEID inh 65, ERAP1 inh 31
O=C(Cc1ccc([N+](=O)[O-])cc1)NCc1ccccn1	FGF22 binding 43
CNC(=O)CSc1nc2cccnc2n1-c1ccc(F)cc1	GSIS activator 78
CCCNC(=O)c1onc(CSc2ccc(F)c(F)c2)c1C(=O)NCCC	FGF22 binding 36
C[C@H]1CN([C@@H](C)CO)C(=O)c2cc(NC(=O)CCCN(C)C)ccc2O[C@@H]1CN(C)CC1CC1	none
C[C@@H]1CCCCO[C@H](CN(C)Cc2ccc(C(F)(F)F)cc2)[C@@H](C)CN([C@@H](C)CO)C(=O)c2cc(NS(=O)(=O)c3ccccc3)ccc2O1	SIRT5 inh 20 (no result: FGF22 binding)
CC(C)(C)OC(=O)N(CCc1ccccc1)Cc1ccc(OCc2cccc(NC(=O)C3CC3)c2)cc1	SIRT5 inh 18
C[C@H]1CN([C@@H](C)CO)C(=O)CCCn2nncc2CO[C@@H]1CN(C)C(=O)Nc1ccccc1	SIRT5 inh 28
Cc1c(C(=O)O)cccc1-n1c(C)cc(/C=N/Nc2ccc([N+](=O)[O-])cn2)c1C	SIRT5 inh 16 (no result: FGF22 binding)
CCC12CCCN3CCc4c(n(c5ccccc45)C(O)(C(=O)OC)C1)C32 (centres undefined)	CASP6 VEID inh 59.5
COc1cccc(C2C3=C(N=c4s/c(=C\c5cccc(O)c5)c(=O)n42)c2ccccc2CC3)c1OC (centres undefined)	none
COc1ccccc1C(=O)NNC(=S)NC(=O)c1sc2ccccc2c1Cl	none (no result: FGF22 binding, SIRT5 inh, CASP6 VEID inh, ERAP1 inh)
Cc1cccc(-c2ccc([C@@H]3[C@@H](CO)N4CCCCN(S(=O)(=O)c5ccccc5F)C[C@H]34)cc2)c1	SIRT5 inh 21
CC(C)Nc1nc(SC(C)C(=O)Nc2ccccc2)nc(N(C)C)n1 (centres undefined)	none
CC(C)NC(=O)Nc1ccc2c(c1)CC(=O)N([C@@H](C)CO)C[C@H](C)[C@H](CN(C)C(=O)Nc1ccc3c(c1)OCO3)O2	none (no result: CASP6 VEID inh)
Cc1cc(C)cc(NC(=S)Nc2ccccn2)c1	none
C[C@H](CO)N1C[C@H](C)[C@H](CN(C)C(=O)Nc2ccc3c(c2)OCO3)Oc2ccc(NC(=O)Nc3ccc(C(F)(F)F)cc3)cc2C1=O	SIRT5 inh 15
CC=Cc1ccc2n(c1=O)C[C@@H]1[C@@H](CO)[C@H](C(=O)NCC)[C@H]2N1CC1CCOCC1 (mixture of isomers)	none
NC(=N\N=Cc1ccco1)/C(N)=N/N=Cc1ccco1	CASP6 VEID inh 62
COc1cccc(S(=O)(=O)Nc2ccc3c(c2)[C@H]2C[C@@H](CC(=O)N(C)C)O[C@H](CO)[C@H]2O3)c1	none
COc1ccc([Si](C)(C)[C@H]2[C@H](CCO)O[C@@]3(C(=O)N(Cc4ccc(NC(C)=O)cc4)c4ccccc43)[C@@H]2C)cc1	SIRT5 inh 21.2 (no result: GSIS activator)
CCOC(=O)C1=C(C)N=c2sc(=Cc3cc(Cl)c(OCC(=O)O)c(OC)c3)c(=O)n2C1c1ccccc1Cl (centres undefined)	SIRT5 inh 24
O=C(COC(=O)/C=C/c1ccc(Cl)cc1)NC1CCCCCC1	none (no result: GSIS activator)
Cc1ccccc1S(=O)(=O)N[C@@H]1CC[C@@H](CCn2cc(Cc3ccccc3)nn2)O[C@@H]1CO	none
O=C(C[C@H]1C=C[C@H](NC(=O)c2cccc(F)c2)[C@H](CO)O1)NCc1ccccc1	none
CCCC(=O)Nc1ccc2c(c1)C(=O)N(C)C[C@@H](OC)[C@@H](C)CN(Cc1nccs1)[C@H](C)CO2	none (no result: CASP6 VEID inh, ERAP1 inh)
CC(C)(C)C1=Nn2c(nnc2C2CCCCC2)SC1	GSIS activator 80.9 (no result: FGF22 binding, SIRT5 inh, CASP6 VEID inh, ERAP1 inh)
O=C(C[C@H]1CC[C@@H](NC(=O)Cc2ccccn2)[C@@H](CO)O1)NCCCN1CCOCC1	none
C[C@H](CO)N1C[C@H](C)[C@H](CN(C)C(=O)Nc2cccc3ccccc23)Oc2ccc(NC(=O)Cc3cn(C)c4ccccc34)cc2CC1=O	none
CCOC(=O)C1(C)C=C(Nc2ccc(OC)cc2)C(=O)N1c1ccc(OC)cc1 (centres undefined)	GSIS activator 59.1 (no result: FGF22 binding, SIRT5 inh, CASP6 VEID inh, ERAP1 inh)
CC(C)C(=O)Nc1ccc2c(c1)C(=O)N(C)[C@@H]1CC[C@@H](CC(=O)N[C@H](C)c3ccccc3)O[C@H]1CO2	none (no result: SIRT5 inh, CASP6 VEID inh, ERAP1 inh)
CC(=O)N1[C@@H]2Cn3c(ccc(/C=C/c4ccccc4)c3=O)[C@H]1[C@@H](C(=O)N(C)C)[C@@H]2CO	none
O=C(CCNC(=O)c1ccco1)Nc1cccc(Br)c1	none
COc1cc(/C=C2\C(=N)N3N=C(S(C)(=O)=O)SC3=NC2=O)cc(OC)c1OCCOc1cccc(C)c1	FGF22 binding 2.0
C[C@H]1CN([C@@H](C)CO)C(=O)c2c(c3ccccc3n2C)-c2ccccc2CO[C@@H]1CN(C)C(=O)Nc1cccc(C(F)(F)F)c1	none
O=C(Nc1ccccc1)[C@@H]1[C@@H](CO)[C@@H]2Cn3c(cccc3=O)[C@@H]2N1CC1CCOCC1	none (no result: FGF22 binding)
CCCC#Cc1cnc2c(c1)C(=O)N([C@H](C)CO)C[C@@H](C)[C@@H](CN(C)S(=O)(=O)c1cccc(OC)c1)O2	none
CCOC(=O)c1sc(N2C(=O)C(O)=C(C(=O)c3ccco3)C2c2ccco2)nc1C (centres undefined)	CASP6 VEID inh 39
Cc1ccc(C(=O)N/N=C/c2cn(Cc3ccccc3)c3ccccc23)cn1	none (no result: GSIS activator)
CCOC(=O)C1(C)C=C(Nc2ccc(O)cc2)C(=O)N1c1ccc(O)cc1 (centres undefined)	none
CC(OC(=O)C1COc2ccccc2O1)C(=O)c1ccccc1 (centres undefined)	GSIS activator 48
